High-throughput results: PubChem, several laboratories
PrP 5UTR inh: inhibition of PrP 5' UTR reporter expression | 0.35% of 340,000 active | AID 488862, 2010 | cell-based PrP 5' UTR mRNA reporter, plate reader | inhibition, % (concentration not given with the values); in the data active = inhibition above about 52%; note: 0 = median of the neutral control wells
BJeLR viability: MLPCN primary cell-based screen for lethality selective to Ras in HRASV12 cells; BJeLR (HRASV12) viability, CellTiter-Glo ATP luminescence, 48 h; inhibition, % (no concentration beside the values); 0.17% of 300,000 active; in the data active = inhibition above about 50%
UGM FP inh: M. tuberculosis UGM enzyme inhibitors, primary screen, biochemical, fluorescence polarization, single point; UDP-galactopyranose mutase (Mycobacterium tuberculosis (strain ATCC 25618 / H37Rv)), …; purified UGM, fluorescence polarization probe displacement; inhibition, % at 10 µM; 0.06% of 320,000 active; AID 504406, 2011; in the data active = inhibition above about 10%, passing the limit was not always enough
Rv3671c inh: Rv3671c serine protease inhibitors, primary screen, biochemical, fluorescence polarization, M. tuberculosis H37Rv. P9WHR9. inhibition, % at 5.96 µM. 0.048% of 320,000 active; in the data active = inhibition above about 38%;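 note: extracellular domain of Rv3671c used as enzyme; 0% = enzyme with DMSO and 100% = no enzyme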
Target sequence (P9WHR9 whole entry, looked up, the tested form may be a part): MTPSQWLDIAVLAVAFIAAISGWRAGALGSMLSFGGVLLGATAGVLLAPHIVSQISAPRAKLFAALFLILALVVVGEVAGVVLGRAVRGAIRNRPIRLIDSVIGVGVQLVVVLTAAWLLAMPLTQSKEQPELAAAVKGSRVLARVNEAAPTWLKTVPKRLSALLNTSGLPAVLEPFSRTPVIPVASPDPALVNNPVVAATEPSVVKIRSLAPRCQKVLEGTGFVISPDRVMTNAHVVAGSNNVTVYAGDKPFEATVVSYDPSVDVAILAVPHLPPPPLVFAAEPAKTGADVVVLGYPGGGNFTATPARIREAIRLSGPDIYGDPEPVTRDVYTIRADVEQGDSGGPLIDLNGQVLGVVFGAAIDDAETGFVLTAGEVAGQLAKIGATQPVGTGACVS
FadD28 binding: inhibitors of FadD28 bisubstrate probe binding, primary screen, biochemical, fluorescence polarization, single point | 0.22% of 360,000 active | inhibition, % at 12.5 µM | Mycobacterium tuberculosis FadD28 fatty-acid-AMP ligase | AID 588549, 2011; in the data active = inhibition above about 8.5%, passing the limit was not always enough
RecA splice inh: Mtb RecA intein splicing inhibitors, primary screen, biochemical, fluorescence, HTS. inhibition, % (concentration not given with the values). 0.75% of 290,000 active. Protein RecA (Mycobacterium tuberculosis (strain ATCC 25618 / H37Rv)), P9WHJ3. AID 2221, 2009. cell-free RecA intein splicing; in the data active = inhibition above about 30%;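 note: 0% = vehicle wells and 100% = reference inhibitor control wells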
* = called active by the depositor; . = no result given. Shown are actives, neighbours in structure and some others; about 1.3% of the full set was active somewhere.

SMILES	PrP 5UTR inh	BJeLR viability	UGM FP inh	Rv3671c inh	FadD28 binding	RecA splice inh
CCCOC(=O)c1ccc(NC(=O)c2cc(OC)c(OC)c(OC)c2Br)cc1	0	-3	-3	-8	13*	10
Cc1ccccc1C1=C/C(=C(\SS/C(C(=O)c2ccc(OCC(=O)O)c(Cl)c2Cl)=C2\C=C(c3ccccc3C)SS2)C(=O)c2ccc(OCC(=O)O)c(Cl)c2Cl)SS1	-2	.	.	.	73*	.
Cc1nnc(NC(=O)c2sc3nc(-c4cccs4)cc(C(F)(F)F)c3c2N)s1	-4	7	2	-2	9.4*	-9
CCN(CC(=O)Nc1c(F)cccc1F)C(=O)Cc1ccccc1	-40	9	2	-1	9.7*	1
C/C(CC(=O)Nc1cc(C)ccn1)=N\NC(=O)c1ccc(C)cc1	-6	3	0	3	0	62*
CN(NC(=O)c1cccc(Cl)c1)c1nc(-c2ccccc2)nnc1C(F)(F)F	-14	-3	1	-5	-2	-9
O=C1/C(=C/c2ccncc2)CCC/C1=C\c1ccncc1	20	68*	.	.	0	7
CC1=NN(Cc2cc(C(C)(C)C)c(O)c(C(C)(C)C)c2)C(=O)C1	-9	6	0	-31	-3	12
CCCS(=O)(=O)c1nnnn1-c1cccc(OC)c1	10	3	0	4	-2	91*
COCCNC(=O)C1(C)CCCN(C(=O)c2ccco2)C1 (configuration not stated)	.	.	.	.	-2	.
CCc1c(C(=O)NNC(=S)Nc2ccc(S(=O)(=O)Nc3ncccn3)cc2)csc1C	16	1	3	2	9.6*	-1
CCN1/C(=C/c2ccc3ccccc3[n+]2CC)C=Cc2ccccc21	28	62*	-1	-70	-4	-1
Cc1cccc(NC(=O)COC(=O)c2cccc(S(=O)(=O)N3CCCCCC3)c2)c1	-2	.	-2	-61	10*	.
COCCNC(=O)C1(C)CCCN(C(=O)c2ccc(N(C)C)cc2)C1 (configuration not stated)	.	.	.	.	-1	.
O=C1C=C(c2ccccc2)CC(c2cccs2)C1n1cnc([N+](=O)[O-])c1 (configuration not stated)	-5	2	2	-8	-4	4
CCN(CC)c1ccc(/C=N/NC(=O)c2ccc3nc[nH]c3c2)cc1	-11	-6	1	0	31*	-4
COc1cc([C@@H]2c3cc4c(cc3[C@@H](OC)[C@H]3COC(=O)[C@H]23)OCO4)cc(OC)c1O	-20	22	-4	8	0	0
CNC[C@H](CC1CCCCC1)NC[C@H](Cc1ccccc1)NCCC12CC3CC(CC(C3)C1)C2	5	69*	-2	10	-11	19
C/C(=C/CCC(C)[C@H]1CC[C@@]2(C)C3=C(CC[C@]12C)[C@@]1(C)CCC(=O)C(C)(C)[C@@H]1CC3)C(=O)O (some centres not stated)	-5	-1	4	-7	-1	42*
NC(=O)COC(=O)c1ccc(S(=O)(=O)N2CCCCCC2)cc1	-16	3	-2	2	-4	-1
CCCCNC(=O)c1sc(=S)n2c1[nH]c(=O)c1ccc(C(=O)NCCc3ccc(OC)c(OC)c3)cc12	0	7	4	-6	0	4
Cc1[nH][nH]c(=O)c1C(c1ccc(-c2cccc(Cl)c2)o1)c1c(C)[nH][nH]c1=O	-9	5	-2	-163	0	97*
CCCc1[nH]nc2c1C(c1ccc(OCCN3CCOCC3)c(OCC)c1)C(C#N)=C(N)O2 (configuration not stated)	-26	-3	-1	-3	-4	44*
COCCN(C(=O)COC(=O)c1ccc2c(c1)OCO2)c1c(N)n(Cc2ccccc2)c(=O)[nH]c1=O	.	.	.	.	0	.
COc1ccccc1OCCC(=O)OCC(=O)NCc1ccc(Cl)cc1	-19	6	-2	5	0	3
